# Source: PubChem BioAssay (EPA / NIEHS)
# “And” between values parts separate entries of the source, which are not always exact repeats. Identical values can stand only once. Where a structure was tested more than once in an assay, its records may differ in their call. The source made the active and inactive calls. The calls were made as follows: active = hit-call score of the fitted dose curve at least 0.9, where 1 is the maximum; inactive = score below 0.9.
# Assay: CCTE_Shafer_MEA_dev_interburst_interval_mean: CCTE's Neural Network Formation Assay for Mean Interburst Interval, Shafer Lab (AID 2284046)
# Procedure: CCTE_Shafer_MEA_dev assay is conducted using Axion Biosystems 48 well microelectrode array (MEA) plates and Maestro recording system. Each well of the MEA plate contains a grid of 16 microelectrodes embedded in the culture surface. Electrically active cells, such as neurons, can be cultured over the electrodes, and electrical activity in these cells can be recorded extracellularly. The spontaneous firing of neurons is captured from each electrode on a microsecond timescale providing both temporally and spatially precise data. […] The CCTE_Shafer_MEA_dev assay uses primary cultures of rat cortical neurons. Recordings are made on days post-plating 5, 7, 9 and 12. As these cultures mature over time, neural networks develop functional activity and form cohesive networks in which electrical activity can be highly coordinated. CCTE_Shafer_MEA_dev_interburst_interval_mean is 1 of 19 assay components of the CCTE_Shafer_MEA_dev assay. It measures the average time interval between consecutive single-electrode bursts (temporally-clustered groups of action potential firing) during a recording in a microelectrode array (MEA) using Axion Biosystems Maestro 768 channel amplifier with the AxIS adaptive spike detector. The mean inter-burst interval is averaged across the actively bursting electrodes to report a well-mean value. To collapse across multiple recordings made on days post-plating 5, 7, 9 and 12, the trapezoidal area-under-the-curve of the component is calculated.Data from the assay component CCTE_Shafer_MEA_dev_interburst_interval_mean was analyzed into 1 assay endpoint. This assay endpoint, CCTE_Shafer_MEA_dev_interburst_interval_mean, was analyzed in the negative analysis fitting direction relative to DMSO as the negative control and baseline of activity. Using a type of functional reporter, gain or loss-of-signal activity can be used to understand electrical activity.
# On the day prior to culture, each well was coated thoroughly with 150 uL of 0.05% polyethyleneimine (PEI, Sigma Cat P3143) in 50 mM HEPES (Sigma Cat H7523) at a pH of 8. The plate was incubated at 37C for one hour. PEI was rinsed out with 500 uL of sterile water three times. Plates were stored at 4C until the day of culture. This culture was plated at a seeding density of 1.5 x 10^5 cells/well on a 48-well MEA plate, prepared as described above. Cells were administered via a 25 uL media/laminin ([…]; Sigma Cat L2020-1MG) drop directly onto the microelectrode array, as adding the cells with the laminin results in better attachment than pre-coating with laminin. After 2 hours, an additional 475 uL of cortical media was added and the cells returned to the incubator. Exposure starts at day 0 of plating and is continued over twelve days of network development until the experiment is terminated. Cells are fed with fresh medium on DIV 5 and 9, following the recordings on those days. The entire volume of media in the well is exchanged and any vehicle or compound treatment is renewed. Complete details are found in OP-NHEERL/ISTD/SBB/TJS/2015-03-r0 (available on request, email shafer.tim@epa.gov). Measurement of the electrical activity is non-invasive, and recordings can be made from the same plate over multiple different days of the culture. In cortical neurons, this allows for the measurement of extracellular action potentials over the period during which networks form in the MEA plate.
Structure (SMILES),outcome,AC50
CC1(C)C(C=C(Cl)Cl)C1C(=O)OC(C#N)c1ccc(F)c(Oc2ccccc2)c1 (stereo unspecified),inactive,49.9 µM (active) and 21 µM (active)
O=[N+]([O-])/N=C1\NCCN1Cc1ccc(Cl)nc1,inactive,
Oc1cc(Cl)ccc1Oc1ccc(Cl)cc1Cl,,15.6 µM (active)
COP(=O)(OC)OC=C(Cl)Cl,inactive,2.02 µM (active)
O=C(O)COc1ccc(Cl)cc1Cl,inactive,
CCC(C)(C)C(=O)OC1=C(c2ccc(Cl)cc2Cl)C(=O)OC12CCCCC2,inactive,
O=C(O)C(F)(F)C(F)(F)C(F)(F)C(F)(F)C(F)(F)C(F)(F)C(F)(F)F,inactive,
CC[C@H](C)[C@H]1O[C@]2(C=C[C@@H]1C)C[C@@H]1C[C@@H](C/C=C(\C)[C@@H](O[C@H]3C[C@H](OC)[C@@H](O[C@H]4C[C@H](OC)[C@@H](O)[C@H](C)O4)[C@H](C)O3)[C@@H](C)/C=C/C=C3\CO[C@@H]4[C@H](O)C(C)=C[C@@H](C(=O)O1)[C@]34O)O2 (tested in a mixture with another compound),,12.2 nM (active) and 2.7 nM (active)
O=S(=O)(O)C(F)(F)C(F)(F)C(F)(F)C(F)(F)C(F)(F)C(F)(F)C(F)(F)C(F)(F)F,inactive,
CNC(=O)CSP(=S)(OC)OC,inactive,
COP(=S)(OC)Oc1ccc([N+](=O)[O-])cc1,inactive,
O=S1OCC2C(CO1)C1(Cl)C(Cl)=C(Cl)C2(Cl)C1(Cl)Cl (stereo unspecified),inactive,
CC1(c2ccc(Oc3ccccc3)cc2)OC(=O)N(Nc2ccccc2)C1=O (stereo unspecified),,4.55 µM (active)
CC(C)N(C(=O)COc1nnc(C(F)(F)F)s1)c1ccc(F)cc1,inactive,
